Results from the supplement of paper PMC12494721.
Counter-ions that a name gives are not always drawn.

Assays:
Conditions in all cases: 20 µM; incubation time: 27 h, anaerobic, 37 °C;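 for the amine columns active = adjusted P below 0.05 in both replicates with a change the same way and a mean fold change under 0.8 or over 1.25; inactive = the rest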
[1] = test system: Clostridium sporogenes DSM 1664; assay: growth (OD595) fold change vs plate DMSO controls (fold change (ratio)); higher = more growth
Outline: (§1)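 Growth is expressed as the fold change relative to the median of the DMSO control wells on each plate. Cultures in mGAM were grown anaerobically in 96-well plates for 27 h at 37 °C, shaken, and read at 595 nm. Readings were blank-subtracted, corrected for compound background with 20 µM compound solutions in water, and converted to OD with a calibration factor of 5. Fold changes above 1.5 were set to NA, and each value is the mean of 2 biological replicates.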

[2] = test system: Escherichia coli IAI1; assay: as above
Outline: as §1

[3] = test system: Klebsiella aerogenes DSM 30053; assay: as above
Outline: as §1

[4] = test system: Ruminococcus gnavus DSM 108212; assay: as above
Outline: as §1

[5] = test system: Klebsiella aerogenes DSM 30053; assay: fold change of Histamine concentration vs plate DMSO controls (fold change (ratio)); higher = more amine produced, active = hit call of the paper (significant change in both replicates, either direction)
Outline: (§2)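 Amines were quantified by LC–triple-quadrupole MS in dynamic MRM mode against external calibration curves, with drift correction within each batch. The samples were whole anaerobic mGAM cultures of four gut bacterial strains, grown for 27 h at 37 °C in 80 µL wells and extracted with cold acetonitrile/methanol with 0.1% formic acid, then centrifuged. Values are reported as fold change over DMSO controls on the same plate. The mean of 2 biological replicates is given.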

[6] = test system: Clostridium sporogenes DSM 1664; assay: fold change of Tryptamine concentration vs plate DMSO controls (fold change (ratio)); higher = more amine produced, active = hit call of the paper (significant change in both replicates, either direction)
Outline: as §2

[7] = test system: Ruminococcus gnavus DSM 108212; assay: as above
Outline: as §2

[8] = test system: Escherichia coli IAI1; assay: fold change of Putrescine concentration vs plate DMSO controls (fold change (ratio)); higher = more amine produced, active = hit call of the paper (significant change in both replicates, either direction)
Outline: as §2

[9] = test system: Klebsiella aerogenes DSM 30053; assay: as above
Outline: as §2

[10] = test system: Escherichia coli IAI1; assay: fold change of Cadaverine concentration vs plate DMSO controls (fold change (ratio)); higher = more amine produced, active = hit call of the paper (significant change in both replicates, either direction)
Outline: as §2

[11] = test system: Klebsiella aerogenes DSM 30053; assay: as above
Outline: as §2

[12] = test system: Ruminococcus gnavus DSM 108212; assay: fold change of 2-Phenylethylamine concentration vs plate DMSO controls (fold change (ratio)); higher = more amine produced, active = hit call of the paper (significant change in both replicates, either direction)
Outline: as §2

| SMILES | growth [1] | growth [2] | growth [3] | growth [4] | fold change of Histamine concentration [5] | fold change of Tryptamine concentration [6] | fold change of Tryptamine concentration [7] | fold change of Putrescine concentration [8] | fold change of Putrescine concentration [9] | fold change of Cadaverine concentration [10] | fold change of Cadaverine concentration [11] | fold change of 2-Phenylethylamine concentration [12] |
| --- | --- | --- | --- | --- | --- | --- | --- | --- | --- | --- | --- | --- |
| O=P(Oc1ccccc1)(Oc1ccccc1)Oc1ccccc1 [Triphenyl PO4] | 0.98 | 1.03 | 1.02 | 1.04 | 0.998 (inactive) | 1.16 (inactive) | 0.971 (inactive) | 1.01 (inactive) | 0.842 (inactive) | 0.993 (inactive) | 1.14 (inactive) | 0.995 (inactive) |
| COc1ccc(C(CN(C)C)C2(O)CCCCC2)cc1 (stereo not drawn) [Venlafaxine] | 0.902 | 0.974 | 0.983 | 1.1 | 1.04 (inactive) | 0.942 (inactive) | 1.01 (inactive) | 1.04 (inactive) | 1 (inactive) | 0.819 (inactive) | 0.974 (inactive) | 1.06 (inactive) |
| CC[C@@H](C(N)=O)N1CCCC1=O [Levetiracetam] | 1.02 | 1.01 | 1.08 | 0.829 | 0.827 (inactive) | 1.06 (inactive) | 1.07 (inactive) | 1.06 (inactive) | 0.951 (inactive) | 1.02 (inactive) | 1.05 (inactive) | 1.07 (inactive) |
| CCC1(c2ccc(N)cc2)CCC(=O)NC1=O (stereo not drawn) [Glutethimide, para-amino] | 0.956 | 1.01 | 0.979 | 1.14 | 1.12 (inactive) | 1.02 (inactive) | 1.04 (inactive) | 0.992 (inactive) | 1.02 (inactive) | 0.974 (inactive) | 0.993 (inactive) | 1 (inactive) |
| COc1ccc(CN2CCNCC2)c(OC)c1OC [Trimetazidine dihydrochloride] | 0.945 | 0.975 | 0.973 | 1.15 | 1.12 (inactive) | 1.05 (inactive) | 1.03 (inactive) | 0.973 (inactive) | 1.02 (inactive) | 1.01 (inactive) | 0.971 (inactive) | 1.03 (inactive) |
| CN(C)C(CSS(=O)(=O)O)CSS(=O)(=O)O | 1.11 | 0.998 | 0.99 | 0.931 | 1.01 (inactive) | 0.933 (inactive) | 1.02 (inactive) | 1.04 (inactive) | 0.999 (inactive) | 1.02 (inactive) | 0.988 (inactive) | 0.987 (inactive) |
| N#Cc1nn(-c2c(Cl)cc(C(F)(F)F)cc2Cl)c(N)c1[S+]([O-])C(F)(F)F (stereo not drawn) | 1.16 | 0.982 | 0.977 | 1.02 | 1.1 (inactive) | 1.13 (inactive) | 1.06 (inactive) | 1.05 (inactive) | 1.05 (inactive) | 0.937 (inactive) | 1.08 (inactive) | 1.27 (inactive) |
| CC[C@@H](CO)NC(=O)[C@@H]1C=C2c3cccc4[nH]cc(c34)C[C@H]2N(C)C1 [Methylergometrine maleate] | 1.08 | 1.03 | 1 | 1.11 | 1.03 (inactive) | 1.03 (inactive) | 1.02 (inactive) | 0.965 (inactive) | 1.01 (inactive) | 0.996 (inactive) | 1 (inactive) | 1.02 (inactive) |
| O=C(NC(=O)c1c(F)cccc1F)Nc1ccc(OC(F)(F)C(F)OC(F)(F)F)c(Cl)c1 (stereo not drawn) | 0.972 | 1.03 | 1.01 | 0.995 | 0.951 (inactive) | 0.981 (inactive) | 1.01 (inactive) | 1.01 (inactive) | 0.928 (inactive) | 0.872 (inactive) | 1.01 (inactive) | 0.957 (inactive) |
| CCC1(C2=NCCN2)Cc2ccccc2O1 (stereo not drawn) [Efaroxan hydrochloride] | 1.05 | 1.05 | 0.982 | 1.08 | 0.992 (inactive) | 0.939 (inactive) | 1.03 (inactive) | 0.97 (inactive) | 1.01 (inactive) | 1.06 (inactive) | 0.997 (inactive) | 1.01 (inactive) |
| Oc1ccc2c3c1O[C@H]1[C@@H](O)CC[C@@]4(O)[C@@H](C2)N(CC2CCC2)CC[C@]314 [Nalbuphine hydrochloride] | 0.891 | 0.895 | 0.923 | 1.08 | 1 (inactive) | 1 (inactive) | 0.957 (inactive) | 1.04 (inactive) | 1.01 (inactive) | 1.01 (inactive) | 1.01 (inactive) | 0.922 (inactive) |
| CN(C)[C@@H]1C(=O)C(C(N)=O)=C(O)[C@@]2(O)C(=O)C3=C(O)c4c(O)cccc4[C@@](C)(O)[C@H]3C[C@@H]12 [Tetracycline hydrochloride] | 0.00861 | 0.0722 | 0.0623 | 0.735 | 0.0521 (active) | 0.024 (active) | 0.799 (inactive) | 0.291 (inactive) | 0.481 (inactive) | 0.148 (active) | 0.411 (inactive) | 0.86 (inactive) |
| CC(=O)[C@H]1CC[C@H]2[C@@H]3CC[C@H]4C[C@H](O)CC[C@]4(C)[C@H]3C(=O)C[C@]12C [Alfaxalone] | 1.12 | 1.03 | 1.02 | 1.13 | 1.06 (inactive) | 0.957 (inactive) | 0.959 (inactive) | 0.994 (inactive) | 1.06 (inactive) | 1 (inactive) | 1.02 (inactive) | 0.913 (inactive) |
| C[C@]12CC[C@H]3[C@@H](CCC4=CC(=O)CC[C@@H]43)[C@@H]1CC[C@@H]2O [Nandrolone] | 1.11 | 1.06 | 1.02 | 1.01 | 0.993 (inactive) | 1.01 (inactive) | 1.02 (inactive) | 1.04 (inactive) | 1 (inactive) | 1 (inactive) | 0.999 (inactive) | 1.03 (inactive) |
